# Only some compounds are listed: those with a hit (about 14% of all), similar ones and a draw of the others.
# 4-MU autofl: compound fluoresces in the 4-MU spectral region. compound autofluorescence, 340/450 nm, 4-MU equivalents; hits give high values. max dye-equivalent concentration, M. 59,000 compounds, 11% hits; in the data active = max dye-equivalent concentration above about 10 nM; inconclusive = mostly about 1.1 nM to 9.6 nM
#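 Compounds in 100 mM Tris, pH 8.0, incubated 15 min at room temperature, then fluorescence read at 340 nm excitation/450 nm emission. Signal converted to 4-MU dye-equivalent concentration using an on-plate six-point 4-MU standard curve.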
# CRE-bla Fsk: modulators of forskolin-stimulated CRE signaling in CHO cells; CHO CRE-bla reporter (cAMP response element driving beta-lactamase), forskolin EC10, beta-lactamase ratio; Potency, µM (titrated, usually from 38.2 µM), without a hit: at the top dose activity change, negative = inhibition, most hits filed as activators; 71,000 compounds, 2.5% hits; AID 662; active = well fitted activation curve with a large enough effect in the signal ratio, with a control signal flat, not every such curve was filed as active; inconclusive = small, poorly fitted or top-dose-only effect, or effect the other way, or a change in a side signal; the % refers to the signal ratio; also: potency is read from the fitted curve at half-maximal effect; % of control where 0% means no effect
#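 CRE-bla CHO cells stimulated with EC10 NKH 477 (water-soluble forskolin) and compound titrations, 3 h at 37C; beta-lactamase read with CCF4 after 2 h at room temperature. Activity from 460/530 nm emission ratio, AC50 values for positive or negative modulation.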
# AID923: qHTS Assay for Allosteric/Competitive Inhibitors of Caspase-1: Spectroscopic Profiling in AFC Spectral Region; Potency, µM (top dose mostly 57.5 µM), for the others: top-dose fluorescence increase, actives largely listed as activators; 75,000 compounds, 1.1% hits; compound fluorescence, AFC spectral region (405/520 nm); AID 923, 2007; also: potency is read from the fitted curve at half-maximal effect; 0% is about no effect
#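 Titrations up to 57 uM read every 20 sec for 3 min (405/520 nm) with 50 nM caspase 1 and 5 uM Ac-WEHD-AFC, pH 7.5 HEPES buffer. Fluorescence-vs-time intercept gave baseline, scaled against on-plate AFC standard.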
# HSD17B inhib: HSD17B dehydrogenase inhibition; 75,000 compounds, 7.6% hits; AID 893; Potency, µM (doses to about 57.1 µM), without a hit: at the top dose activity change, negative = inhibition, most hits filed as inhibitors; recombinant HSD17B10, NADH fluorescence kinetic;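 also: the protocol describes HADH2 (HSD17B10) and not the HSD17B4 of the title; potency is read from the fitted curve at half-maximal effect; % is scaled to controls: 0 for no effect and ±100 for the full control effect; nearly all actives have a fitted effect of over 70% in size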
#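 Enzyme plus compound, 15 min room temperature; substrate mix added (NAD+ 1 mM, beta-hydroxybutyryl-CoA 90 uM final); plates read kinetically for NADH fluorescence. HADH2 was His-tagged, E. coli-derived, 20 nM.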
# A350 fluor: A350 region autofluorescence; Compound autofluorescence, 340/450 nm, Alexa 350 dye-equivalents; hits give high values; max dye-equivalent concentration, M; 59,000 compounds, 11% hits; AID 590; in the data active = max dye-equivalent concentration above about 10 nM; inconclusive = mostly about 1.1 nM to 9.6 nM
# HADH2 inh: inhibitors of human HADH2 dehydrogenase; 73,000 compounds, 3.4% hits; recombinant HADH2, NADH fluorescence, beta-hydroxybutyryl-CoA; Potency, µM (titrated, usually from 57.1 µM), for the others: at the highest dose activity change, negative = inhibition, most hits filed as inhibitors; also: potency is read from the fitted curve at half-maximal effect; % is scaled to controls: 0 for no effect and ±100 for the full control effect; nearly all actives have a fitted effect of over 60% in size
# Target sequence (Q99714 whole entry, looked up, one chain of several): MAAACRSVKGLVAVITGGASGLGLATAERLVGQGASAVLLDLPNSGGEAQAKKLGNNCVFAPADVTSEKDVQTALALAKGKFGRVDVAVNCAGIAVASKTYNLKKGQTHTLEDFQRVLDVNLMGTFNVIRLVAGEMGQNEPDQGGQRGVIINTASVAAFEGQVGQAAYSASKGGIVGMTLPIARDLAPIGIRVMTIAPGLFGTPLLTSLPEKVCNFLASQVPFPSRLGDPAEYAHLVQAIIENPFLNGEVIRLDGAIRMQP
#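 Activity measured as NADH fluorescence gain (360/450 nm), taken as the change between first and last reads of a 4-min kinetic run. Conditions: pH 9.0 Tris buffer, 20 nM E. coli-expressed His-tagged enzyme, 1 mM NAD+, 90 uM beta-hydroxybutyryl-CoA; 15-min compound preincubation.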
# CHO via 24h: cytotoxicity in CRE-bla CHO cells at 24 h; activity, negative = viability loss, % at 46.1 µM; shares compounds with CRE-bla Fsk; 120 tested, under 10 active; CRE-bla CHO viability, ATP luminescence, 24 h
# CHO tox 40h: cytotoxicity in CRE-bla CHO cells at 40 h | shares compounds with CRE-bla Fsk | CRE-bla CHO viability, ATP luminescence, 40 h | Potency, µM, for inactives: max response, actives largely listed as inhibitors | 120 tested, under 10 active | AID 906
# CRE-luc potent: confirmation of CRE signaling potentiators in HEK293 CREB reporter cells | shares compounds with CRE-bla Fsk | HEK293 CRE-luc2P, NKH477 EC10 potentiation, luminescence, 4 h | Potency, µM (highest dose often 38.3 µM), for the others: at the top dose activity, positive = activation, usual class: activators | 120 compounds, 80% hits | AID 907
# * hit, by the source's call; i = inactive; ? = inconclusive; · = no result given; [ ] = another dose, or the depositor's remark. Unless noted, calls follow the shape of the dose curve; as a rule, active = well fitted curve in the direction sought with a large enough effect; inconclusive = small, poorly fitted or top-dose-only effect, or another doubt; inactive = no such curve, though single readings can be large; an effect the other way counts as inactive or inconclusive.
SMILES,4-MU autofl,CRE-bla Fsk,AID923,HSD17B inhib,A350 fluor,HADH2 inh,CHO via 24h,CHO tox 40h,CRE-luc potent
COc1ccc(/C(O)=C(\C#N)c2nc3ccccc3n2C)cc1OC,1.36e-08M*,5.01µM*,1.0%,-11.4%,?,1.8%,-9.0,-18.7%,4.47µM*
O=C(CSc1ncnc2c1oc1ccccc12)c1cccs1,i,?,3.5%,1.7%,i,9.6%,-4.4,-11.2%,1.26µM*
COC(=O)[C@H]1C[C@@H]2CC[C@@H](O)C[C@@H]2N1Cc1c(F)cccc1Cl,·,·,1.9%,5.2%,·,·,·,·,·
CC1CCc2c(sc(NC(=O)c3noc4c3CCCC4)c2C(N)=O)C1 (centres undefined),6.19e-08M*,?,-0.4%,-3.2%,1.24e-07M*,-0.2%,·,·,·
Cc1noc(C)c1C(=O)Nc1sc2c(c1C(N)=O)CCCCC2,i,15.2%,-1.9%,-6.5%,?,?,·,·,·
COC(=O)c1ccc(CSc2ccc3nnc(-c4ccc(OC)c(OC)c4)n3n2)o1,i,1.58µM*,-0.8%,?,i,-6.6%,-20.0,-27.6%,2µM*
Cc1nc(SCc2nc3ccccc3[nH]2)c2oc3ccccc3c2n1,i,0.0158µM*,6.9%,?,i,8.5%,16.0,2.2%,1µM*
CN(C)CCCN1C(=O)C(O)=C(C(=O)c2cccs2)C1c1ccccn1 (centres undefined),i,-3.3%,2.8%,8.8%,i,6.1%,·,·,·
COc1nc(-c2ccccc2)ccc1-c1noc(-c2ccccc2)n1,i,?,-0.9%,-4.1%,i,2.3%,·,·,·
CCCn1c(C)nc2c(NC(C)CCCN(CC)CC)nc(C)nc21 (centres undefined),·,6.0%,-2.2%,2.3%,·,3.9%,·,·,·
CC(C)c1ccc2c(c1)CC[C@H]1[C@@](C)(CN)CCC[C@@]21C,i,17.4%[7.6 µM],-1.9%[11.5 µM],7.7%[11.4 µM],i,12.9%[11.4 µM],·,·,·
Cn1c(=O)c2[nH]c(CCCCc3nc4c([nH]3)c(=O)n(C)c(=S)n4C)nc2n(C)c1=S,i,2.0%[7.6 µM],0.4%[11.5 µM],-4.0%[11.4 µM],i,-13.3%[11.4 µM],·,·,·
COc1ccc(C2c3c(oc4ccccc4c3=O)C(=O)N2CCN2CCOCC2)cc1OC (centres undefined),i,16.8%,1.3%,4.5%,i,8.3%,-2.6,-7.3%,14.1µM*
COC(=O)CC[C@@H](C)[C@@H]1CC[C@@H]2[C@@H]3CC[C@H]4C[C@@H](O)CC[C@@]4(C)[C@@H]3CC[C@]21C,i,?,0.1%[11.5 µM],-1.1%[11.4 µM],i,9.9%[11.4 µM],·,·,·
Cc1nn(-c2ccccc2)c(C)c1C(=O)Nc1nnc(-c2ccco2)o1,i,-5.1%,-0.2%,-3.6%,i,-4.8%,·,·,·
COC(=O)c1sc(NC(=O)c2ccco2)nc1C,i,2.1%,-0.3%,0.5%,i,-10.8%,·,·,·
CSc1nnc2c3ccccc3n(CCc3ccccc3)c2n1,·,0.0158µM*,0.9%,-26.8%,·,-2.6%[11.4 µM],?,?,3.16µM*
CC[C@]1(O)C[C@@H]2CN(CCc3c([nH]c4ccccc34)[C@](C(=O)OC)(c3cc4c(cc3OC)N(C)[C@H]3[C@](O)(C(=O)OC)[C@@H](C(=O)OC)[C@@]5(CC)C=CCN6CC[C@@]43[C@@H]65)C2)C1,·,0.251µM*,0.4%,-23.2%,·,0.8%,?,?,-1.1%
c1cncc(CNc2nc(-c3cccnc3)nc3ccccc23)c1,i,6.31µM*,2.5%,2.8%,i,?,·,·,·
O=C(c1ccco1)N1CCC2(CC1)CCN(c1ccc(-c3ccccc3)cc1)CC2,i,9.9%,-2.6%,2.8%,i,5.0%,·,·,·
Cc1nc(SCC(=O)Nc2ccc3c(c2)OCCO3)c2oc3ccccc3c2n1,i,0.251µM*,0.3%,-5.6%,i,27.9%,-9.8,-20.4%,5.01µM*
CCOC(=O)c1ccc(CNC(=O)c2cc3cccc(OC)c3oc2=O)o1,i,?,-1.1%,-1.7%,i,-5.2%,·,·,·
CCn1c2ccccc2c2nnc(SCc3cc(=O)n4ccsc4n3)nc21,i,1µM*,0.3%,-0.7%,i,4.4%,-14.6,?,5.01µM*
Clc1ccc(CN2CCCN(Cc3ccc(Cl)cc3)C2c2cc3ccccc3c3ccccc23)cc1,i,0.2%[7.6 µM],-2.5%[11.5 µM],4.4%[11.4 µM],i,3.1%[11.4 µM],·,·,·
Cc1noc(C)c1-c1ccc2ncnc(N3CCOCC3)c2c1,i,?,-1.4%,13.6%,i,1.2%,·,·,·
SMILES,4-MU autofl,CRE-bla Fsk,AID923,HSD17B inhib,A350 fluor,HADH2 inh,CHO via 24h,CHO tox 40h,CRE-luc potent
Cc1sc2nc(SCc3nc4ccccc4[nH]3)n(Cc3ccco3)c(=O)c2c1C,?,0.631µM*,2.1%,0.6%,?,4.7%,-16.5,?,1.58µM*
N#Cc1c(NC(=O)CCC(=O)O)ccc2ccccc12,i,0.7%[7.6 µM],3.0%[11.5 µM],3.7%[11.4 µM],i,10.2%[11.4 µM],·,·,·
COc1ccc(-c2ccccc2C2NC(C(=O)O)CCC2C)cc1 (centres undefined),·,·,-3.9%[11.5 µM],0.7%[11.4 µM],·,-1.7%[11.4 µM],·,·,·
NC(=O)c1ccccc1NC(=O)CS(=O)(=O)Cc1ccccc1,i,12.6µM*,-0.5%,2.0%,i,-3.4%,·,·,·
Nc1nc(CSc2n[nH]c(-c3ccccc3)n2)nc(Nc2ccccc2)n1,i,2µM*,-1.7%,-13.8%,?,-5.2%,-10.4,?,5.01µM*
CCOC(=O)CCN1C(=O)[C@H]2[C@H]3[C@H](O)[C@H](O)C/C(=N/NC(=O)OCc4ccccc4)[C@@H]3CC[C@@H]2C1=O,·,·,-0.9%[11.5 µM],3.6%[11.4 µM],·,-1.6%[11.4 µM],·,·,·
COCCn1c(=O)cnc2cnc(Nc3cccc(OC)c3)nc21,i,?,3.2%,-6.1%,i,-6.4%,·,·,·
COc1ccccc1CNc1nc(-c2ccc(C(=O)N(C)C)cc2)nc2ccccc12,i,?,1.3%,?,i,-2.8%,·,·,·
c1ccc2[nH]c(CSc3ncnc4c3oc3ccccc34)nc2c1,i,?,4.5%,31.8%,i,5.6%,-17.7,?,0.794µM*
Fc1ccc(CSc2ncnc3c2oc2ccccc23)cc1,i,1µM*,-2.4%,-7.4%,?,-7.2%,6.8,-20.9%,7.94µM*
